Measured values published in PubChem BioAssay (Tox21).
Results filed as inconclusive are left out. Active and inactive are the calls of the source. Calls follow the shape of the dose curve; as a rule, active = well fitted inhibition curve with a large enough effect in the signal ratio in the repeat runs, with a control signal flat; inconclusive = weak or mixed curves, or effect the other way; inactive = flat fitted curve, though single readings scatter; the % refers to the signal ratio.

These compounds were tested against D(2) dopamine receptor (Homo sapiens) (UniProt P14416) (assay: Dopamine D2 receptor (DRD2) small molecule antagonists, cell-based qHTS assay (AID 1963595)). Details: HEK293-DRD2 cAMP HTRF antagonist mode; series mostly up to 92.4 µM; activity change, negative = inhibition: at the top concentration.
Sequence of D(2) dopamine receptor (Homo sapiens) (P14416 whole entry, looked up): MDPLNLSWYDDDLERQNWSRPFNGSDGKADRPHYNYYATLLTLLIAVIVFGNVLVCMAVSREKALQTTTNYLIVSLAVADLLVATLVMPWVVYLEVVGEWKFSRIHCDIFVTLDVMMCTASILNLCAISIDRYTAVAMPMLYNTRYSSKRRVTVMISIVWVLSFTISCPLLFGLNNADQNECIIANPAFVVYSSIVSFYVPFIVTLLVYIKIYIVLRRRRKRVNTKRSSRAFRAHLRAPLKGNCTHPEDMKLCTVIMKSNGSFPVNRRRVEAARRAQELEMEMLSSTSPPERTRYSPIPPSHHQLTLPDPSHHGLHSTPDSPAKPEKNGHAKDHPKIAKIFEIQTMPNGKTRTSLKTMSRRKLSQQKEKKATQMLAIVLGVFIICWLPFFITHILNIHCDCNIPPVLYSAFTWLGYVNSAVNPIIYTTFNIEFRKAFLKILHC
Text: National Center for Advancing Translational Sciences [NCATS]
Division of Preclinical Innovation [DPI]
U.S. Environmental Protection Agency [EPA]
National Institutes of Environmental Health Sciences [NIEHS]
National Toxicology Program [NTP]
U.S. Food and Drug Administration [FDA]
DRD2 is the D2 subtype of the dopamine receptor, which is coupled to Gi subtype of G protein-coupled receptor. This G protein-coupled receptor inhibits adenylyl cyclase activity. The DRD2-HEK293 cell line stably expressing D2 dopamine receptor can be used for screening agonists and antagonists of interactions between D2 and its ligands. The Hek293-DRD2 cAMP assay is based on HTRF technology. It measures changes of cAMP accumulation in response to Gi coupled GPCR activation or inhibition.
Tox21 Assay Protocol Summary:
DRD2-Hek293 cells were dispensed at 600 cells/3uL/well in 1536-well white plates using a Multidrop Dispenser. After the assay plates were incubated at a 37 C/5% CO2 incubator for 24 h, 1 uL of Ro20-1724 at final concentration of 0.1 mM was transferred to the assay plate by a Flying Reagent Dispenser. Following Ro20-1724 addition, 23 nL of compound dissolved in DMSO, positive controls or DMSO only was added to the assay plates via Wako pintool station. The assay plates were incubated at room temperature for 10 min. Next, 1 uL of mixture of NKH477 (final concentration at 200 nM) and quinpirole (final concentration at 12 nM) was added into the plates. After the assay plates were incubated at room temperature for an additional 30 min, 2.5 ul/well of cAMP-d2 and 2.5 ul/well of anti-cAMP-cryptate were added respectively into the assay plates using a Flying Reagent Dispenser. The plates were incubated at room temperature for 1 h. The fluorescence intensity in the plates was measured at 340 nm excitation and 665 & 620 nm emission by an Envision plate reader.
% is scaled to controls: 0 for no effect and ±100 for the full control effect; potency is read from the fitted curve at half-maximal effect.

Structure (SMILES)	activity change, negative = inhibition	Potency
COC(=O)c1cc(Cl)cc(Cl)c1	-1.49% (inactive)	–
CCC1OCC(COc2ccc(Oc3ccccc3)cc2)O1 (stereo not given)	6.9% (inactive)	–
Cc1c(C)c2c(c(C)c1OC(=O)c1cccnc1)CC[C@@](C)(CCC[C@H](C)CCC[C@H](C)CCCC(C)C)O2	-3.07% [at 42.5 µM] (inactive)	–
O=C(O)c1ccc2cc(C(=O)O)ccc2c1	-5.08% (inactive)	–
O=C(/C=C/c1ccc(O)c(O)c1)O[C@@H]1C[C@@](OC(=O)/C=C/c2ccc(O)c(O)c2)(C(=O)O)C[C@@H](O)[C@@H]1O	8.03% [at 42.5 µM] (inactive)	–
CCCCOCCOCCOCc1cc2c(cc1CCC)OCO2	6.7% [at 42.5 µM] (inactive)	–
COc1cccc(CCc2ccccc2OCC(CN(C)C)OC(=O)CCC(=O)O)c1 (stereo not given)	11.4% [at 42.5 µM] (inactive)	–
CCCCCCOC(=O)NC(=N)c1ccc(NCc2nc3cc(C(=O)N(CCC(=O)OCC)c4ccccn4)ccc3n2C)cc1	5.61% [at 42.5 µM] (inactive)	–
CCNC(=O)NCc1cccc(Cl)c1	1.28% [at 42.5 µM] (inactive)	–
CC(C)c1ccc2ncccc2c1	0.897% (inactive)	–
O=[N+]([O-])c1cc[n+]([O-])cc1	12.8% (inactive)	–
CCCCN(CCCC)CCC(O)c1cc2c(Cl)cc(Cl)cc2c2cc(C(F)(F)F)ccc12 (stereo not given)	0.109% [at 42.5 µM] (inactive)	–
COc1cc(Nc2c(C#N)cnc3cc(OCCCN4CCN(C)CC4)c(OC)cc23)c(Cl)cc1Cl	20.4% [at 42.5 µM] (inactive)	–
COc1ccnc2c1CCCCC2S(=O)c1nc2ccccc2[nH]1 (stereo not given)	4.9% [at 42.5 µM] (inactive)	–
O=C(O)Cc1cc(I)c(Oc2cc(I)c(O)c(I)c2)c(I)c1	5.39% [at 42.5 µM] (inactive)	–
CO[C@@]1(NC(=O)Cc2cccs2)C(=O)N2C(C(=O)O)=C(COC(N)=O)CS[C@@H]21	-0.234% [at 42.5 µM] (inactive)	–
CCC(C)(C)c1ccc(CC(C)CN2C[C@@H](C)O[C@@H](C)C2)cc1 (stereo not given in full)	4.89% [at 42.5 µM] (inactive)	–
COc1nccnc1CC(C)C	2.81% (inactive)	–
Cc1ccc2c(Br)cc(Br)c(O)c2n1	0.752% [at 42.5 µM] (inactive)	–
COC(C)(C)CC(C)=O	6.62% (inactive)	–

Structure (SMILES)	activity change, negative = inhibition	Potency
O=C1CN(/N=C/c2ccc([N+](=O)[O-])o2)C(=O)N1	–	inactive
CC(=O)N[C@@H](CCC(=O)O)C(=O)O	2.88% [at 42.5 µM] (inactive)	–
CCCCCCOc1ccc(O)cc1	–	48.6 µM (active)
Oc1ccc(N=Nc2ccccc2)cc1	1.97% (inactive)	–
C=CCCCCCCC=C	0.131% (inactive)	–
Oc1ccc(-c2ccccc2)c(Cl)c1	-16% (inactive)	–
CCOC(=O)c1ccc(N(C)C)cc1	14.5% (inactive)	–
Cc1c(NC(=O)c2cccnc2)c(=O)n(-c2ccccc2)n1C	-2.66% [at 42.5 µM] (inactive)	–
Cc1nc2ccc(CN(C)c3ccc(C(=O)N[C@@H](CCC(=O)O)C(=O)O)s3)cc2c(=O)[nH]1	-0.55% [at 42.5 µM] (inactive)	–
COC(=O)CC(=O)C(C)(C)C	-3.05% (inactive)	–
Cc1ccc2nc(-c3ccc(N)cc3)sc2c1S(=O)(=O)O	6.15% [at 42.5 µM] (inactive)	–
CC1=C(C/C=C(\C)CCC[C@H](C)CCC[C@H](C)CCCC(C)C)C(=O)c2ccccc2C1=O	-0.464% [at 42.5 µM] (inactive)	–
Cc1ncc([C@@H](CCCCCCc2ccc3c(n2)NCCC3)CC(=O)O)cn1	2.53% (inactive)	–
CCc1cc(Cc2cc(CC)c(N)c(CC)c2)cc(CC)c1N	–	54.5 µM (active)
NS(=O)(=O)c1ccc(C(=O)O)cc1	8.54% [at 42.5 µM] (inactive)	–
O=C(O)c1ccc(O)c(O)c1	12.1% (inactive)	–
CC(CO)(CO)CO	-0.808% (inactive)	–
CC(C)C(O)(c1ccc(OC(F)(F)F)cc1)c1cncnc1 (stereo not given)	12.5% (inactive)	–
Nc1ccc2cc(S(=O)(=O)O)cc(O)c2c1N=Nc1ccccc1C(F)(F)F	-6.62% (inactive)	–
c1ccc(-c2ccccn2)nc1	-2.42% (inactive)	–
